# Shown are actives, neighbours in structure and some others; about 2.4% of the full set was active somewhere.
# D2 PAM-1: potentiates the human D2 dopamine receptor allosterically | 360,000 tested, 0.23% active | AID 624464 | potentiation, % (no concentration beside the values) | P14416 | DiscoveRx D2 beta-arrestin cells, luminescence, 90 min; 100% = 57 uM dopamine signal; in the data active = potentiation above about 50%; inconclusive = mostly about 30% to 49%
# Target sequence (P14416 whole entry, looked up): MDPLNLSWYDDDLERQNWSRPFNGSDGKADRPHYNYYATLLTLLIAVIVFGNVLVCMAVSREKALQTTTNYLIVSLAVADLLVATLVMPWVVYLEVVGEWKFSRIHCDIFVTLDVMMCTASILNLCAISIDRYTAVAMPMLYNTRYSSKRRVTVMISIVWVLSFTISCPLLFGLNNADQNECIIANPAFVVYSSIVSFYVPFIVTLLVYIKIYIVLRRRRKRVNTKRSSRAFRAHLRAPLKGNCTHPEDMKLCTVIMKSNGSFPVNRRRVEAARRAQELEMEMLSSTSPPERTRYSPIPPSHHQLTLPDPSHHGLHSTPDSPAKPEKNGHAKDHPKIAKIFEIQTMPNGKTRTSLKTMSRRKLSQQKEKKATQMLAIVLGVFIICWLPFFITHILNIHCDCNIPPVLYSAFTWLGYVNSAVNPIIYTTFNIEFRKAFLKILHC
#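 PathHunter beta-arrestin assay in DiscoveRx D2 cells. Compounds were added with an EC20 of dopamine (50 nM final) for 90 min at 37 deg C. Luminescence was read 1 h after detection reagent, with 57 uM dopamine as the EC100 control.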
# D2 antag: antagonizes the human D2 dopamine receptor. P14416. HEK293 TREx D2 cells, calcium flux, dopamine EC80. inhibition, % at 10 µM. 340,000 tested, 2% active; in the data active = inhibition above about 30%; inactive = below that, where a call was filed; also: 0% is about no effect
#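 In this primary screen, negative modulation is detected by tracking calcium flux after an EC80 dopamine challenge in inducible HEK293 T-REx D2 cells preexposed to test compound for 180 s.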
# D2 PAM-2: D2 dopamine receptor (human) potentiation | P14416 | HEK293 T-REx D2, calcium flux, EC20 dopamine potentiation | potentiation, % at 10 µM | 340,000 tested, 0.34% active;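 active = potentiation over 3 SD above the plate norm, cut at about 30% in these data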; also: 0% is about no effect
#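 Primary screen. Calcium kinetics in induced HEK293 T-REx D2 cells: compound pre-addition 180 s, EC20 dopamine, 180 s more.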
# D2 ag-1: D2 dopamine receptor (human) agonism; HEK293 T-REx D2 cells, calcium flux agonist mode; activation, % at 2 µM; AID 485358; P14416; 340,000 tested, 0.53% active;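 active = activation over 3 SD above normal in the single-dose calcium agonist read, cut at about 30% in these data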; also: 0% is about no effect
#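 HEK293 Trex D2 cells, tetracycline-induced, o/n 30 C 5% CO2; no-wash Ca dye, RT 30–90 min; 10-cycle baseline, 23 nl cpd added, kinetic Ca read 180 s; agonist hits = positive Ca response.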
# D2 ag-2: agonists of human D2 dopamine receptor (beta-arrestin); activation, % (concentration not given with the values); P14416; DiscoveRx PathHunter D2 beta-arrestin, luminescence, 90 min; 100% = 57 uM dopamine signal; 360,000 tested, 0.084% active; in the data active = activation above about 40%; inconclusive = between about 15% and that limit
#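 DiscoveRx PathHunter D2 beta-arrestin cells (2,100/well) attached overnight, then compound-stimulated 90 min at 37 C in HBSS/10 mM HEPES/0.1% Tween-20 buffer; beta-galactosidase complementation read by luminescence after 1 h at ambient temperature. Dopamine 57 uM final (EC100) as control.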
# D3 ag: confirmation of human D3 dopamine receptor agonists, beta-arrestin | shares compounds with D2 ag-1 | DiscoveRx D3 beta-arrestin cells, luminescence, 90 min | Potency, µM (highest dose often 76.9 µM), inactives show top-dose activation, usual class: activators | 2,300 tested, 4% active;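 also: potency is read from the fitted curve at half-maximal effect; 100% = dopamine control response; nearly all actives have a fitted effect of over 70% in size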
# D2 ag-3: activates human D2 dopamine receptor in D3 counterscreen; AID 720507; shares compounds with D2 ag-1; DiscoveRx PathHunter D2 beta-arrestin, luminescence, 90 min; response scale: percent relative to full dopamine signal; Potency, µM (series often up to 76.9 µM), for the others: at the top dose activation, usual class: activators; 2,300 tested, 5.9% active; also: potency is read from the fitted curve at half-maximal effect; % of control where 0% means no effect; nearly all actives have a fitted effect of over 70% in size
# An asterisk follows results filed as active; u = inconclusive; x = not tested or not shown; ! = not active in a repeat. Unless noted, calls follow the shape of the dose curve; as a rule, active = well fitted activation curve with a large enough effect; inconclusive = small, poorly fitted or top-dose-only effect; inactive = flat fitted curve, though single readings scatter.
SMILES,D2 PAM-1,D2 antag,D2 PAM-2,D2 ag-1,D2 ag-2,D3 ag,D2 ag-3
CCCCN(CC)CCNC(=O)c1cc2c(-c3ccc(Cl)cc3)nn(C)c2s1,56.7*,71.8*,-22.2,44.3*!,74.9*,u,25.1µM*
COc1ccc(OCC(O)CN2CCN(c3ccccc3)CC2)cc1 (stereo not given),-25.5,-3.7,-22.2,88.5*,u,u,u
O=C(c1ccccc1)C1CN(Cc2ccccc2)CCC1(O)c1ccccc1 (stereo not given),-11.3,45.3*,-13.8,64.8*,2.1,-7.8%,3.6%
CN(c1nnc(NC(=O)Nc2ccccc2C(F)(F)F)s1)C1CCCCC1,x,x,12.5,-1.3,x,x,x
CC(C)c1ccc(NS(=O)(=O)c2ccc3nc(-c4ccccc4)[nH]c3c2)cc1,x,x,-2.8,2.0,x,x,x
COc1ccc(C2(CCN)CC(C)N(C)CC2C)cc1 (stereo not given),-13.9,23.3,-17.4,31.2*,0.4,-3.5%,2.7%
COc1ccc(C)cc1NC(=O)CCN1CCN(c2ccccc2F)CC1,18.3,79.8*,-23.9,73.8*,9.0,-4.5%,u
c1ccc(CCCNCC2COc3ccccc3O2)cc1 (stereo not given),-18.4,85.9*,-33.1,47.8*,10.3,u,14.3%
CCC(=O)NC(C)C(c1cccs1)N1CCN(Cc2ccccc2)CC1 (stereo not given),-10.5,1.9,-14.6,44.9*,-3.5,-11.7%,4.1%
CCN1CCC2(CC1)C(C#N)=C(N)Oc1c2sc2nc(C)cc(C)c12,-16.4,53.2*,-23.2,66.7*,6.1,15.6%,8.1%
COc1ccc(N(C)S(=O)(=O)c2cccc(C(=O)NCC(c3ccco3)N3CCCC3)c2)cc1 (stereo not given),-44.4,22.7,-19.8,-0.2,-5.5,x,x
O=C(NCc1ccc(F)cc1)c1ccc2c(=O)n3c(nc2c1)CCCCC3,-0.4,-4.1,-0.9,-0.6,-0.7,x,x
CCCn1c(SCC(=O)c2ccc3c(c2)NC(=O)CO3)nc2ccccc21,-1.5,1.9,-6.9,5.2,-0.1,-2.2%,4.5%
COc1cccc(CN2CCN(C3CCN(c4ccccc4C)CC3)CC2CCO)c1 (stereo not given),-8.0,27.1,-26.5,59.8*,-7.6,-12.1%,2.8%
COc1cc(C)c(NC(=O)C(=S)NCCc2ccccc2)cc1C,1.2,-10.8,9.2,5.4,1.5,9.6%,23.9%
CCOc1ccc(C(=O)Nc2ccc3oc(-c4ccc(C)cc4C)nc3c2)cc1Br,x,x,-6.1,0.2,x,x,x
CCN(CC)S(=O)(=O)c1ccc(Cl)c(C(=O)NC2CCN(Cc3ccccc3)CC2)c1,-33.9,25.5,-19.9,0.0,-1.2,x,x
O=C(CN1CCN(c2ccccn2)CC1)Nc1ccc(F)cc1,-6.9,5.6,5.9,0.2,11.4,x,x
Nc1c(Cl)ncnc1NCC(O)CO (stereo not given),-0.8,0.5,2.2,-0.3,-2.1,-11.7%,-2.2%
CCn1cc(CN2CCC(n3nccc3NC(=O)c3ccccc3OC)CC2)cn1,-9.9,21.2,-11.1,-1.2,-1.9,x,x
O=c1[nH]nc(C(F)(F)F)c2nnn(Cc3ccccc3Cl)c12,0.7,-1.4,-1.5,0.4,5.3,x,x
CC(C)c1ccc2oc(-c3cccc(NC(=O)c4ccc5c(c4)OCCO5)c3)nc2c1,x,x,x,2.9,x,x,x
COc1ccnc(Oc2ccc(F)cc2)c1C(=O)N/C=N/OCc1cccc(F)c1,-0.8,9.0,-2.5,3.3,-0.1,x,x
Cc1c(O)ccc(NS(=O)(=O)c2ccccc2)c1C,-1.9,11.7,10.1,-0.5,-0.4,x,x
O=c1cc(CN2CCN(c3ccccn3)CC2)nc2sccn12,2.4,12.4,-17.4,54.5*,7.6,10.3%,21.7%
Nc1ccc(C(=O)N/N=C/c2cccc(Oc3ccccc3)c2)cc1,-8.4,31.2*,5.3,-0.8,-1.0,-0.2%,0.9%
CCOc1ccc(N=C2NC(=O)S/C2=C\c2ccc(Cl)cc2)cc1,-34.2,-5.1,-10.8,-0.4,-4.0,x,x

# Screening results from PubChem BioAssay.
